For orientation: AC50 means the concentration giving half of the maximal activity seen.

Molecules are shown by their SMILES. Inconclusive results are not listed. The source holds several records for some structures; these can differ, active in one and inactive in another. Calls of active or inactive are those of the source. Rule for the calls, unless noted: active = hit-call score of the fitted dose curve at least 0.9, where 1 is the maximum; inactive = score below 0.9.

Data on 13 compounds can be found in PubChem BioAssay (EPA / NIEHS).

A short description of assay [1]: BSK_BT_PBMCCytotoxicity: PBMC Cytotoxicity Assessment in the BioMAP Diversity Plus: BT Assay (AID 2284225).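 Note: PBMC viability measured by Alamar Blue dye reduction fluorescence.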 As to conditions: primary human B cells with PBMC. The method in brief: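 75,000 cells/well; cpd 1 h → SEB + TSST-1 (20 ng/mL final each) → 90 h → Alamar Blue 6 h → fluor. 546/580 nm. DMSO = neg. control/baseline.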
Read-out in assay [2]: Secreted IgG (sIgG), gene 3500
Briefly: BSK_BT_sIgG: BioMAP Diversity Plus: BT Assay for Secreted IgG (sIgG) Biomarker Activity (AID 2284226). As to conditions: primary human B cells with PBMC. The procedure, abridged: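 Secreted IgG from a human primary B cell–PBMC co-culture was measured by ELISA 24 hours after dosing, with DMSO defining baseline activity.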

A short description of assay [3]: BSK_BT_Bcell_Proliferation: Viability Assessment in the BioMAP Diversity Plus: BT Assay for B cell Proliferation (AID 2284227). The settings on record: primary human B cells with PBMC. The procedure, abridged: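 Read-out is absorbance at 560 nm from sulforhodamine B staining of total protein, reflecting relative cell numbers in a human B cell and PBMC co-culture after 72 h of chemical exposure. Values were referenced to DMSO.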

Read-out in assay [4]: Interleukin 6 (IL6), IL6 (gene 3569)
Kind of assay: BSK_BT_xIL6: BioMAP Diversity Plus: BT Assay for Interleukin 6 (IL6) Biomarker Activity (AID 2284228). As to conditions: primary human B cells with PBMC. The method in brief:
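IL-6 secretion measured (Luminex xMAP) in human primary B cell + PBMC co-culture at 24 h of chemical exposure; DMSO served as negative control and activity baseline, with curves fitted for increase.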

Read-out in assay [5]: Interleukin 17A (IL17A), IL17A (gene 3605)
Kind of assay: BSK_BT_xIL17A: BioMAP Diversity Plus: BT Assay for Interleukin 17A (IL17A) Biomarker Activity (AID 2284229). The settings on record: primary human B cells with PBMC. The method in brief: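 Human primary B cells plus PBMC, treated 24 h with chemicals; supernatant IL-17A quantified on Luminex xMAP beads. Gain of signal over DMSO control scored as activity.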

Read-out in assay [6]: Tumor necrosis factor (Homo sapiens) (UniProt P01375)
Briefly: BSK_BT_xTNFa: BioMAP Diversity Plus: BT Assay for Tumor necrosis factor alpha (TNF-alpha) Biomarker Activity (AID 2284230). As to conditions: primary human B cells with PBMC. The method in brief: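 Human primary co-culture of B cells and peripheral blood mononuclear cells; TNF-alpha in supernatant, 24 h post-dose, Luminex multiplex; DMSO = baseline.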

Read-out in assay [7]: Vascular cell adhesion molecule 1 (VCAM1), VCAM1 (gene 7412)
Briefly: BSK_MyoF_VCAM1: BioMAP Diversity Plus: MyoF Assay for Vascular cell adhesion molecule 1 (VCAM1) Biomarker Activity (AID 2284231). As to conditions: primary human lung fibroblasts. The method in brief: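 VCAM-1 levels, lung fibroblasts, ELISA, 24 h exposure, increase scored relative to DMSO.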

The nature of assay [8]: CCTE_Mundy_HCI_Cortical_NOG_NeuriteCount: CCTE's Neurite Outgrowth Assay in rat cortical cells for Neurite Count, Mundy Lab (AID 2284212).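 Note: cells fixed about two days after chemical exposure began.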 The procedure, abridged: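 Neurite number per cell from high-content imaging of betaIII-tubulin immunostaining, with Hoechst nuclear counterstain.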
Assay [9] in a line: CCTE_Mundy_HCI_Cortical_NOG_NeuriteLength: CCTE's Neurite Outgrowth Assay in rat cortical cells for Neurite Length, Mundy Lab (AID 2284213). The method in brief: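 Neurite length was read by high-content imaging of βIII-tubulin-labelled neurites in rat primary cortical cultures. Activity was fitted relative to DMSO.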
Assay [10] in a line: CCTE_Mundy_HCI_Cortical_Synap_Neur_Matur_NeuriteLength: CCTE's Synaptogenesis and Neurite Maturation Assay in rat cortical cells for Neurite Length, Mundy Lab (AID 2284214). The method in brief: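 Neurite length in rat primary cortical cultures is imaged after MAP2, synaptophysin and Hoechst staining. Dosing starts DIV 7, ending DIV 12; DMSO serves as negative control and baseline.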

Assay [11] is described as follows: CCTE_Mundy_HCI_Cortical_Synap_Neur_Matur_NeuriteSpotCountPerNeuron: CCTE's Synaptogenesis and Neurite Maturation Assay in rat cortical cells for Neurite Spot Count per Neuron Count, Mundy Lab (AID 2284215). The procedure, abridged:
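Developing rat cortical neurons, with glia suppressed by AraC, are exposed to chemicals from DIV 7 to DIV 12. Automated fluorescence imaging of MAP2-labelled neurites and synaptophysin puncta yields a count per neuron, normalised against DMSO wells.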

Assay [12] is described as follows: CCTE_Mundy_HCI_Cortical_Synap_Neur_Matur_SynapseCount: CCTE's Synaptogenesis and Neurite Maturation Assay in rat cortical cells for Synapse Count, Mundy Lab (AID 2284218). The procedure, abridged: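 Synapse count per neuron is measured in rat cortical neurons exposed to chemicals between DIV 7 and DIV 12, with glial growth arrested by AraC at DIV 5. Synaptophysin and MAP2 staining is imaged automatically; activity is fitted relative to DMSO.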

Assay [13] in a line: CCTE_Mundy_HCI_Cortical_Synap_Neur_Matur_NeuriteCount: CCTE's Synaptogenesis and Neurite Maturation Assay in rat cortical cells for Neurite Count, Mundy Lab (AID 2284222).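 Note: exposure from day 7 to day 12 in vitro with readout at day 12.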 The method in brief: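 Primary rat cortical cells were plated, treated with AraC at DIV 5, then exposed to chemicals from DIV 7 through DIV 12. After fixation and immunostaining for MAP2 and synaptophysin, imaging quantified neurites, with DMSO as the negative control.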

Assay [14] can be described thus: CCTE_Mundy_HCI_Cortical_Synap_Neur_Matur_CellBodySpotCount: CCTE's Synaptogenesis and Neurite Maturation Assay in rat cortical cells for Cell Body Spot Count, Mundy Lab (AID 2284223). The method in brief: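 Chemicals were applied to AraC-treated rat primary cortical cells at DIV 7 and measured at DIV 12. Fixed cells were labelled for MAP2, synaptophysin and nuclei, and high-content imaging gave cell body synaptophysin spot counts per neuron relative to DMSO.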

Assay [15] in a line: UKN2_HCS_IMR90_cell_viability: Viability Assessment in the University of Konstanz (UKN) Leist Lab Neural Crest Cell Migration Assay in human induced IMR90 Pluripotent Stem Cells (UKN2) (AID 2284233).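 Note: viability of neural crest cells differentiated from IMR90 iPSC measured by calcein-AM fluorescence imaging; cells exposed to compound for 24 h after a 24 h migration phase.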 The method in brief:
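Human IMR90-derived neural crest cells were allowed to migrate for 24 h into a cell-free zone, then exposed to test chemicals for 24 h. Calcein-AM and Hoechst staining with high-content imaging gave viability, analysed against DMSO baseline.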

A short description of assay [16]: CCTE_Mundy_HCI_Cortical_NOG_NeuronCount: CCTE's Neurite Outgrowth Assay in rat cortical cells for Neuron Count, Mundy Lab (AID 2284236; active = hit-call score of the fitted dose curve at least 0.9, where 1 is the maximum;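 note: neurons counted by imaging betaIII-tubulin and Hoechst stained cortical cells; cells exposed to compound for about 48 hours before fixation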). The procedure, abridged:
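Read-out: neuron number by high-content imaging of betaIII-tubulin (Alexa Fluor-488) and Hoechst-labelled rat primary cortical cells.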

A short description of assay [17]: CCTE_Mundy_HCI_Cortical_NOG_BPCount: CCTE's Neurite Outgrowth Assay in rat cortical cells for Branch Point Count, Mundy Lab (AID 2284237). The method in brief: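 Measured 50.33 h after dosing, this morphology endpoint uses rat primary cortical cultures labelled for betaIII-tubulin. Branch points are quantified by high-content imaging, with DMSO as negative control and baseline.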

Assay [18] can be described thus: CCTE_Mundy_HCI_hNP1_Pro_ResponderAvgInten: CCTE's Proliferation Assay in human neuroprogenitor cells, Mundy Lab (AID 2284224; active = hit-call score of the fitted dose curve at least 0.9, where 1 is the maximum;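 note: human neural progenitor cells hNP1 derived from WA09 embryonic stem cells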). The method in brief:
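Proliferation was scored as BrdU labelling intensity in human neural progenitors derived from WA09 embryonic cells, measured 26.25 hours after chemical dosing. Activity was fitted relative to DMSO.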

Chain of Tumor necrosis factor (Homo sapiens) (P01375 whole entry, looked up): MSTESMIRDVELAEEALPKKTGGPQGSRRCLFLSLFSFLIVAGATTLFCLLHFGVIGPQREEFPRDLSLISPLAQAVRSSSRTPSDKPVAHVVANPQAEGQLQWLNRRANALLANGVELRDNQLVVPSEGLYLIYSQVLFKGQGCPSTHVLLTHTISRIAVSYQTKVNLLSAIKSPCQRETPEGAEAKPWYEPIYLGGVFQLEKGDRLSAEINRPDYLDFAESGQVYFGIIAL

Regarding `C=CCCCCCCCCC=O`, the outcome in assay [1], in [2], in assay [3], in assay [4], in assay [5] and in assay [6] was inactive. For the same compound, in assay [7], the outcome was inactive.

For the compound `CC(C)c1cccc(C(C)C)c1N`, the outcome in [1], in assay [2], in assay [3], in [4], in assay [5] and in assay [6] was inactive. Moreover, the outcome in assay [7] was inactive.

As to `CCCCNS(=O)(=O)c1ccccc1`, the compound was classed as inactive in [8], in [9], in assay [10], in assay [11], in [12] and in [13]. Further, the call in assay [14], in [15], in [16] and in [17] was inactive.

As to `CCCCCCCCC(CO)CCCCCC` (stereo not drawn), the result in assay [1], in [3], in [5], in assay [6] and in assay [7] was inactive. The AC50 in [2] was 33.7 µM (active); in assay [4], 30.2 µM (active).

`COc1ccc(C(=O)c2ccccc2)c(O)c1`: the result in [1], in assay [2], in assay [3], in assay [4], in assay [5] and in assay [6] was inactive. Also, in assay [7], the result was inactive.

With `O=C(Cl)c1c(Cl)c(Cl)c(C(=O)Cl)c(Cl)c1Cl`, the outcome in assay [1], in assay [2], in assay [3], in assay [4], in assay [5] and in assay [6] was inactive. Further, the result in assay [7] was inactive.

For the compound `CCOC(=O)C1=NOC(c2ccccc2)(c2ccccc2)C1`, the result in assay [1], in [3], in assay [5], in assay [6] and in assay [7] was inactive. Further, the AC50 in [2] is 20 µM (active); in [4], 6.05 µM (active).

For `Cc1noc(NS(=O)(=O)c2ccc(N)cc2)c1C`, the compound was classed as inactive in assay [8], in assay [9], in [10], in [11], in [12] and in assay [13]. Further, the call in [14] and in assay [17] was inactive.

In the case of `C=CC(=O)NCOCCCC`, the result in assay [1], in assay [2], in assay [3], in assay [4], in assay [5] and in assay [6] was inactive. For the same compound, the outcome in [7] was inactive.

As for `Cc1c(C(=O)c2c[nH]n(C)c2=O)ccc(S(C)(=O)=O)c1C1=NOCC1`, the result in assay [8], in assay [9], in assay [10], in assay [11], in assay [12] and in [13] was inactive. The compound was called inactive in assay [14] and in assay [17].

For the compound `C=CC(=O)OCCCCCCCC(C)C`, the outcome in [1], in assay [3], in assay [4], in assay [5], in assay [6] and in assay [7] was inactive. Moreover, in assay [2], the AC50 is 20 µM (active).

On to `O=C(O)C(F)(F)C(F)(F)C(F)(F)C(F)(F)C(=O)O`, for which the result in [18], in assay [1], in assay [2], in [3], in assay [4] and in assay [5] was inactive. The result in [6] and in assay [7] was inactive. The AC50 in assay [6] is 2.64 µM (active).

`Fc1ccc(Br)cc1`: the outcome in [1], in [2], in assay [3], in assay [4], in assay [5] and in assay [6] was inactive. Also, the result in assay [7] was inactive.
